# Test results from PubChem BioAssay (Tox21).
# Values without a mark were called inactive. Records with an inconclusive call do not appear. A call without a number means that no potency is given here. The source made the active and inactive calls. Unless noted, the call rests on the fitted dose curve.
# Columns and labels:
# [1] = qHTS assay to identify small molecule antagonists of the estrogen related receptor (ERR) signaling pathway from Tox21 library - cell viability counter screen (AID 1224834; active means well fitted curve in the direction sought with a large enough effect in the repeat runs; an effect the other way counts as inactive or inconclusive; further: nearly all actives have a fitted effect of over 30% in size)
# How it was run: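 Seeded ERR cells were rested 6 h at 37 C/5% CO2 before compounds, positive and negative controls or DMSO were added. Incubation continued for 17.5 h, and viability was then quantified by CellTiter-Fluor fluorescence.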
# [2] = qHTS assay to identify small molecule antagonists of the estrogen related receptor signaling pathway with the pleiotropic PPARgamma coactivator (PGC) from Tox21 10K library - cell viability counter screen (AID 1224840; active means well fitted cell-killing curve with a large enough effect in the repeat runs, not every such curve was filed as active; further: nearly all actives have a fitted effect of over 40% in size)
# How it was run: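 Seeded PGC/ERR cells (2,000/well, 6 h, 37 C/5% CO2) get compound by pin tool; 17.5 h incubation at 37 C; CellTiter-Fluor added, 30 min, fluorescence measured.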
# [3] = qHTS assay to identify small molecule antagonists of the estrogen related receptor signaling pathway with the pleiotropic PPARgamma coactivator (PGC) from Tox21 10K library (AID 1224841; call rule not given here; further: actives are mostly falling curves and most rising ones were filed inactive; nearly all actives have a fitted effect of over 50% in size)
# How it was run: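 Test chemicals dissolved in DMSO were applied to pre-incubated (6 h) PGC/ERR cells at 2,000 cells/well for an 18 h, 37 C treatment; reporter luminescence was then read using One-Glo.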
# [4] = qHTS assay to identify small molecule agonists of the estrogen related receptor signaling pathway with the pleiotropic PPARgamma coactivator (PGC) from Tox21 10K library (AID 1224842; active means well fitted curve in the direction sought with a large enough effect in the repeat runs; an effect the other way counts as inactive or inconclusive; further: nearly all actives have a fitted effect of over 15% in size; further: potency means the concentration at half of the fitted maximal effect)
# How it was run: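 Luminescence from One-Glo (30 min, room temperature) measured after PGC/ERR cells had 18 h at 37 C with pinned compound (23 nL in DMSO). Cells had been seeded at 2,000 per well and pre-incubated 6 h.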
# [5] = qHTS assay to identify small molecule antagonists of the estrogen related receptor (ERR) signaling pathway from Tox21 library (AID 1224848; active means well fitted curve in the direction sought with a large enough effect in the repeat runs; an effect the other way counts as inactive or inconclusive; further: nearly all actives have a fitted effect of over 50% in size)
# How it was run: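 ERR cell line, 2,000 cells/well. 6 h settle, then compound (DMSO) added; 18 h at 37 C; ONE-Glo luminescence after 30 min RT.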
# [6] = qHTS assay to identify small molecule agonists of the estrogen related receptor (ERR) signaling pathway from Tox21 library (AID 1224849); settings: ERR reporter cell line, ONE-Glo luciferase, 18 h; at 92.4 µM (top of the series) unless noted; further: nearly all actives have a fitted effect of over 15% in size
# How it was run: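 Tox21 compounds tested for ERR agonism in an NTP reporter cell line: 18 h treatment at 37 C, then ONE-Glo luminescence.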
# [7] = molecular target: Acetylcholinesterase (Homo sapiens) (UniProt P22303); experiment: Acetylcholinesterase (AChE) small molecule antagonists: colormetric cell-based qHTS assay (AID 1347395); further: nearly all actives have a fitted effect of over 30% in size
# How it was run: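 After overnight attachment at 37 C, SH-SY5Y cells get 30 min compound exposure; detection cocktail (acetylthiocholine, DTNB) then incubates 90 min at 37 C, and absorbance reflects AChE-generated thiocholine.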
# [8] = molecular target: Acetylcholinesterase (Homo sapiens) (UniProt P22303); experiment: Acetylcholinesterase (AChE) small molecule antagonists: enzyme-based qHTS assay (AID 1347397); settings: Potency: AChE enzyme activity inhibition; outcome: AChE enzyme activity inhibition; further: nearly all actives have a fitted effect of over 55% in size
# How it was run: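 First, recombinant human AChE (50 mU/mL as dispensed) received test compound or DMSO. Second, plates stood 30 min at room temperature. Third, DTNB and acetylthiocholine were added, followed by 10 min at room temperature and colorimetric detection.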
# [9] = molecular target: Acetylcholinesterase (Homo sapiens) (UniProt P22303); experiment: Acetylcholinesterase (AChE) small molecule antagonists: fluorescence cell-based qHTS assay (AID 1347398); settings: Potency: AChE activity; outcome: AChE activity; further: nearly all actives have a fitted effect of over 50% in size
# How it was run: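 Homogeneous quantitative HTS format. SH-SY5Y cells seeded at 2,000 per well settle overnight at 37 C. Compound pretreatment runs 30 min (37 C, 5% CO2); substrate/probe mix then reacts 40 min at RT before reading 490/520 nm.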
# [10] = molecular target: Acetylcholinesterase (Homo sapiens) (UniProt P22303); experiment: Acetylcholinesterase (AChE) small molecule antagonists: enzyme-based qHTS assay with human liver microsomes (AID 1347399); settings: Potency: qHTS inhibition; outcome: qHTS inhibition; further: nearly all actives have a fitted effect of over 60% in size
# How it was run: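 Recombinant human AChE (50 mU/mL in the enzyme mix) and human liver microsomes (0.25 mg/mL final) were preincubated with compound and NADPH (0.25 mg/mL final) for 30 min at 37 C. Acetylthiocholine/DTNB was then added; thiocholine was read colorimetrically after 10 min at room temperature.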
# [11] = qHTS assay to identify small molecule agonists of H2AX (AID 1224845; active means well fitted activation curve with a large enough effect in the signal ratio in the repeat runs, not every such curve was filed as active; the % refers to the signal ratio; further: potency means the concentration at half of the fitted maximal effect)
# How it was run: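 Phospho-H2AX Ser139 measured by HTRF (ex 320 nm; em 665 and 620 nm) after 24 hr antibody incubation. Compounds, 15 concentrations, 0.76% DMSO, were applied to CHO-K1 cells for 3hr at 37C before lysis.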
# [12] = qHTS assay for small molecule agonists of the p53 signaling pathway (AID 651631); further: nearly all actives have a fitted effect of over 15% in size; further: potency means the concentration at half of the fitted maximal effect
# How it was run: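 Beta-lactamase reporter activity under p53 response elements was quantified in HCT-116 cells by FRET fluorescence, following 16 h incubation with test compounds at 37 °C and 2 h substrate development at room temperature.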
# [13] = Caspase-3/7 induction in HepG2 cells by small molecules, qHTS assay (AID 1346978; active means well fitted curve in the direction sought with a large enough effect in the repeat runs; an effect the other way counts as inactive or inconclusive; further: nearly all actives have a fitted effect of over 15% in size)
# How it was run: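 Caspase-3/7 induction was measured by Caspase-Glo 3/7 luminescence (30 min, room temperature) after a 17 hr compound exposure of wild-type HepG2 cells seeded at 2,000 per well and pre-incubated 5 hr.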
# [14] = molecular target: Aryl hydrocarbon receptor (Homo sapiens) (UniProt P35869); experiment: qHTS assay to identify small molecule that activate the aryl hydrocarbon receptor (AhR) signaling pathway (AID 743085; active means well fitted curve in the direction sought with a large enough effect in the repeat runs; an effect the other way counts as inactive or inconclusive)
# How it was run: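 Stably transfected human liver carcinoma cells (HG2L7.5c1; 20 DRE-firefly luciferase) were incubated 5 h, dosed, and kept 24 h at 37C. Agonism was scored from increased luciferase luminescence.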
# Aromatase (Homo sapiens) = Aromatase (Homo sapiens) (UniProt P11511); experiment: qHTS assay to identify aromatase inhibitors (AID 743083; active means well fitted curve in the direction sought with a large enough effect in the repeat runs; an effect the other way counts as inactive or inconclusive; further: nearly all actives have a fitted effect of over 55% in size)
# [15] = test system: estrogen-related receptor alpha (ERRalpha) with PGC-1alpha coactivator, human; experiment: qHTS assay to identify small molecule antagonists of the estrogen related receptor signaling pathway with the pleiotropic PPARgamma coactivator (PGC) (AID 1224821);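 further: lower luminescence signal means antagonism of PGC/ERR signalling; nearly all actives have a fitted effect of over 50% in size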
# How it was run: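 Screening used NTP's PGC/ERR cells, dosed via pin tool with compound in DMSO alongside positive and negative controls. After 18 h at 37 C, One-Glo reagent sat 30 min at room temperature before luminescence detection.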
# [16] = qHTS assay to identify small molecule antagonists of the estrogen related receptor signaling pathway with the pleiotropic PPARgamma coactivator (PGC) cell viability counter screen (AID 1224822; active means well fitted curve in the direction sought with a large enough effect in the repeat runs; an effect the other way counts as inactive or inconclusive)
# How it was run: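 Counter screen for cell viability: PGC/ERR cells, 6 h pre-incubation after plating, 17.5 h compound exposure at 37 C, fluorescence from CellTiter-Fluor after 30 min.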
# [17] = qHTS assay to identify small molecule agonists of the estrogen related receptor signaling pathway with the pleiotropic PPARgamma coactivator (PGC) (AID 1224823; active means well fitted curve in the direction sought with a large enough effect in the repeat runs; an effect the other way counts as inactive or inconclusive)
# How it was run: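 In this quantitative high-throughput screen, an 18 h, 37 C treatment of PGC/ERR cells with compounds in DMSO preceded a One-Glo luminescence read taken after 30 min at room temperature.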
# Sequence of Acetylcholinesterase (Homo sapiens) (P22303 whole entry, looked up): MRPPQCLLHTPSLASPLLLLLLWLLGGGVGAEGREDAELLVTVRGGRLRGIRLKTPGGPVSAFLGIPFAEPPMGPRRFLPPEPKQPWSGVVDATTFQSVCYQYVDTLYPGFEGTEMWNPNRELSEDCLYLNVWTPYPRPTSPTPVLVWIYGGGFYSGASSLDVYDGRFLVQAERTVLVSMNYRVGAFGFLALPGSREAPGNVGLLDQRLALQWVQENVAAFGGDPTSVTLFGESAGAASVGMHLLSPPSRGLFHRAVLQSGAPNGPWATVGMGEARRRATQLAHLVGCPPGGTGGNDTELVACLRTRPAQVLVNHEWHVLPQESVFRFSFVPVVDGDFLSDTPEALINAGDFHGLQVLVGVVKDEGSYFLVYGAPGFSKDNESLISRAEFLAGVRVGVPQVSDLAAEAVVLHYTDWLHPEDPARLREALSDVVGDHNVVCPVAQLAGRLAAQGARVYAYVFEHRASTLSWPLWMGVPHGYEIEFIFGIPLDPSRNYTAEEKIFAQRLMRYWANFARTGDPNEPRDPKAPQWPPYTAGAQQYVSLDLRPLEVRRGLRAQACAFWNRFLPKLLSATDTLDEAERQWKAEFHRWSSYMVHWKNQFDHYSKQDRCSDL
# Sequence of Aromatase (Homo sapiens) (P11511 whole entry, looked up): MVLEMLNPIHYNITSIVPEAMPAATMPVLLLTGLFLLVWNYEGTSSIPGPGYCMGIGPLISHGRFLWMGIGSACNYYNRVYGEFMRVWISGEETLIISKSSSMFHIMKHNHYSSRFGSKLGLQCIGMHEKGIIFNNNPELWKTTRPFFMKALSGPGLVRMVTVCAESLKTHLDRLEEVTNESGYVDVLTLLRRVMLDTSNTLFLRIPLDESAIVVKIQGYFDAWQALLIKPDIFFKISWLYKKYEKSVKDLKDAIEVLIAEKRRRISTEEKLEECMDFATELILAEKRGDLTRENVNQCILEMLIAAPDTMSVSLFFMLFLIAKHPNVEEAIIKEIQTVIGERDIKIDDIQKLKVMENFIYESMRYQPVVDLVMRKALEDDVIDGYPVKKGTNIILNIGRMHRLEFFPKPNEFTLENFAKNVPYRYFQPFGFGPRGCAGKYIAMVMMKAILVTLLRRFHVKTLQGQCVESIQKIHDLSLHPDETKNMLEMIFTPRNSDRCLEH
# Sequence of Aryl hydrocarbon receptor (Homo sapiens) (P35869 whole entry, looked up): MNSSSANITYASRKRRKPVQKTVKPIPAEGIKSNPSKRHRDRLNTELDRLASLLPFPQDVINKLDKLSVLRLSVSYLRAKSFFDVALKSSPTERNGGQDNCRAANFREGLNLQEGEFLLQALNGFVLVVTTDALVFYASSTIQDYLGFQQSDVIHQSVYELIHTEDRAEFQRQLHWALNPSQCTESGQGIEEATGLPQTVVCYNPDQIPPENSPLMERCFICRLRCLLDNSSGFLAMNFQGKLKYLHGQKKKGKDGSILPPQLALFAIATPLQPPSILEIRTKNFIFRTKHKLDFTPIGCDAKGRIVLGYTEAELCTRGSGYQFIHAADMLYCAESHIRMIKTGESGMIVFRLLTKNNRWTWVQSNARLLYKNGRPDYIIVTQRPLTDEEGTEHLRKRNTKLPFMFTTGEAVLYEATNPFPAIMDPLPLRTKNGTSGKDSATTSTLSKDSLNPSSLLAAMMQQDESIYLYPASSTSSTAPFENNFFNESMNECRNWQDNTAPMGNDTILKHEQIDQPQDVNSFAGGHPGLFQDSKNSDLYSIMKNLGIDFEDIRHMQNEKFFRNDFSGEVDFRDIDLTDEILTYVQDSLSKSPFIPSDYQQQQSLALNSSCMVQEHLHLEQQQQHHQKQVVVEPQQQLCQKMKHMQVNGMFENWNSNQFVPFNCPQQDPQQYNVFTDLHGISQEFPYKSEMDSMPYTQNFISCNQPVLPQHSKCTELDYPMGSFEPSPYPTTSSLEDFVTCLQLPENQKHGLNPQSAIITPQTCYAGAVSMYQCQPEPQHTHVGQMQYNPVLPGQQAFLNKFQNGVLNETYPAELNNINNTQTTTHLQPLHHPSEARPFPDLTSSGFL
compound,measurement,setting,value
CCC1C(=O)OCC1Cc1cncn1C (stereo not drawn),Potency,[1],inactive
same,Potency,[2],inactive
same,Potency,[3],inactive
same,Potency,[4],inactive
same,Potency,[5],inactive
same,"activity change, positive = activation",[6],4.65% [at 42.5 µM]
same,Potency,[7],inactive
same,Potency,[8],inactive
same,Potency,[9],inactive
same,Potency,[10],inactive
CN1[C@@H]2CC[C@@H]1CC(OC(=O)C(CO)c1ccccc1)C2 (stereo partly drawn),Potency,[11],inactive
O=Nc1ccc(Nc2ccccc2)cc1,Potency,[12],61.1 µM (active)
same,Potency,[4],9.74 µM (active)
same,"activity change, positive = activation",[6],-79.9% (active)
same,Potency,[13],inactive
same,Potency,[7],inactive
same,Potency,[8],inactive
same,Potency,[9],inactive
same,Potency,[10],inactive
O=P(OC(CCl)CCl)(OC(CCl)CCl)OC(CCl)CCl,Potency,[12],inactive
same,Potency,[14],inactive
same,Potency,[4],inactive
same,Potency,[11],inactive
same,Potency,[13],inactive
same,Potency,[7],inactive
same,Potency,[8],inactive
same,Potency,[10],inactive
N#CC1(O)CCCCC1,Potency,Aromatase (Homo sapiens),inactive
same,Potency,[11],inactive
same,Potency,[7],inactive
same,Potency,[8],inactive
same,Potency,[9],inactive
same,Potency,[10],inactive
COC[C@H]1OC(=O)c2coc3c2[C@@]1(C)C1=C(C3=O)C2CCC(=O)[C@@]2(C)C[C@H]1OC(C)=O (stereo partly drawn),Potency,[15],inactive
same,Potency,[16],inactive
same,Potency,[17],inactive
ClC(Cl)(Cl)c1ccc(C(Cl)(Cl)Cl)cc1,Potency,Aromatase (Homo sapiens),inactive
same,Potency,[14],inactive
same,Potency,[11],112 µM (active)
same,Potency,[7],inactive
same,Potency,[8],inactive
same,Potency,[9],inactive
same,Potency,[10],inactive
